Results published in PubChem BioAssay (EPA / NIEHS).
The source made the active and inactive calls. Rule for the calls: active = hit-call score of the fitted dose curve at least 0.9, where 1 is the maximum; inactive = score below 0.9.

Assays:
Settings in all cases: mRNA level, 48 h; actives raise or lower the signal
[1] = read-out: Peroxisomal acyl-coenzyme A oxidase 1 (ACOX1) gene, ACOX1 (gene 51); assay: LTEA_HepaRG_ACOX1: Life Technologies and Expression Analysis (LTEA) Assay for Peroxisomal acyl-coenzyme A oxidase 1 (ACOX1) gene using HepaRG (AID 2283467)
In short: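 Differentiated human HepaRG cells were exposed in duplicate for 48 h in serum-free induction medium to eight half-log concentrations up to 100 uM in 0.5% DMSO. ACOX1 mRNA was then quantified by TaqMan qRT-PCR, normalized to ACTB, GAPDH and POLR2A.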

[2] = read-out: Alkaline Phosphatase, Placental (ALPP) gene, ALPP (gene 250); assay: LTEA_HepaRG_ALPP: Life Technologies and Expression Analysis (LTEA) Assay for Alkaline Phosphatase, Placental (ALPP) gene using HepaRG (AID 2283468)
In short: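 Differentiated human HepaRG cells were plated and cultured 48 h, then exposed in duplicate for 48 h in serum-free induction medium to eight half-log concentrations from 100 uM in 0.5% DMSO. ALPP mRNA was measured by TaqMan qRT-PCR, normalized to ACTB, GAPDH, POLR2A.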

[3] = read-out: Bcl-2 (BAD) gene, BAD (gene 572); assay: LTEA_HepaRG_BAD: Life Technologies and Expression Analysis (LTEA) Assay for Bcl-2 (BAD) gene using HepaRG (AID 2283469)
In short: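 Differentiated human HepaRG cells in serum-free induction medium were exposed in duplicate for 48 h to eight concentrations (top 100 uM, half-log steps, 0.5% DMSO). BAD mRNA was quantified by qRT-PCR normalised to ACTB, GAPDH and POLR2A, with bidirectional fitting versus DMSO.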

[4] = read-out: Bcl-2 (BAX) gene, BAX (gene 581); assay: LTEA_HepaRG_BAX: Life Technologies and Expression Analysis (LTEA) Assay for Bcl-2 (BAX) gene using HepaRG (AID 2283470)
In short: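 Differentiated human HepaRG cells, plated 48 h then switched to serum-free induction medium, were exposed 48 h to 8 half-log concentrations up to 100 uM in 0.5% DMSO; BAX mRNA measured by qRT-PCR, normalized to ACTB, GAPDH, POLR2A.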

[5] = read-out: adenosine kinase (ADK) gene, ADK (gene 132); assay: LTEA_HepaRG_ADK: Life Technologies and Expression Analysis (LTEA) Assay for adenosine kinase (ADK) gene using HepaRG (AID 2283471)
In short: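 ADK expression quantified by qRT-PCR, normalised to three housekeeping genes, after 48 h exposure of HepaRG cells to eight concentrations (top 100 uM, half-log steps, duplicate, 0.5% DMSO). Up- or down-regulation fitted relative to vehicle.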

[6] = read-out: Alpha-fetoprotein (AFP) gene, AFP (gene 174); assay: LTEA_HepaRG_AFP: Life Technologies and Expression Analysis (LTEA) Assay for Alpha-fetoprotein (AFP) gene using HepaRG (AID 2283472)
In short: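 Human HepaRG cells plated 48 h, then switched to serum-free induction medium and exposed in duplicate for 48 h to 8-point half-log series from 100 uM in 0.5% DMSO. AFP mRNA by qRT-PCR, normalized to ACTB, GAPDH, POLR2A; bidirectional fit versus DMSO.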

[7] = read-out: BCL2L11 (gene 10018); assay: LTEA_HepaRG_BCL2L11: Life Technologies and Expression Analysis (LTEA) Assay for Bcl-2 (BCL2L11) gene using HepaRG (AID 2283473)
In short: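 Differentiated human HepaRG cells in serum-free induction medium were exposed in duplicate for 48 h to eight concentrations (top 100 uM, half-log steps, 0.5% DMSO). BCL2L11 mRNA was quantified by TaqMan qRT-PCR, normalized to ACTB/GAPDH/POLR2A, bidirectional fit versus DMSO.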

[8] = read-out: Apolipoprotein A-V (APOA5) gene, APOA5 (gene 116519); assay: LTEA_HepaRG_APOA5: Life Technologies and Expression Analysis (LTEA) Assay for Apolipoprotein A-V (APOA5) gene using HepaRG (AID 2283474)
In short: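 Differentiated human HepaRG cells were exposed in duplicate for 48 h to eight half-log concentrations from 100 uM in 0.5% DMSO. APOA5 mRNA was quantified by TaqMan qRT-PCR, normalized to ACTB, GAPDH and POLR2A, and fitted bidirectionally against DMSO.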

[9] = read-out: Apoptosis regulator Bcl-2 (Homo sapiens) (UniProt P10415); assay: LTEA_HepaRG_BCL2: Life Technologies and Expression Analysis (LTEA) Assay for Bcl-2 gene using HepaRG (AID 2283475)
In short: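 Differentiated HepaRG cells in serum-free induction medium were exposed for 48 h to eight half-log concentrations up to 100 uM in 0.5% DMSO, in duplicate. BCL2 mRNA was quantified by TaqMan qRT-PCR normalised to ACTB, GAPDH and POLR2A, with bidirectional fitting versus DMSO.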

[10] = read-out: Bcl-2 (BID) gene, BID (gene 637); assay: LTEA_HepaRG_BID: Life Technologies and Expression Analysis (LTEA) Assay for Bcl-2 (BID) gene using HepaRG (AID 2283476)
In short: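 Differentiated HepaRG cells in serum-free induction medium were exposed in duplicate for 48 h to eight half-log concentrations up to 100 uM in 0.5% DMSO. BID mRNA was quantified by qRT-PCR, normalized to ACTB, GAPDH and POLR2A.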

[11] = read-out: Caspase-3 (Homo sapiens) (UniProt P42574); assay: LTEA_HepaRG_CASP3: Life Technologies and Expression Analysis (LTEA) Assay for cysteine-aspartic acid protease (CASP3) using HepaRG (AID 2283477)
In short: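 Differentiated human HepaRG cells in serum-free induction medium were exposed 48 h to 8-point half-log concentrations from 100 uM (0.5% DMSO vehicle). CASP3 mRNA was measured by qRT-PCR, normalised to ACTB, GAPDH and POLR2A, with bidirectional fitting against DMSO.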

[12] = read-out: Cytochrome P450 (CYP24A1), CYP24A1 (gene 1591); assay: LTEA_HepaRG_CYP24A1: Life Technologies and Expression Analysis (LTEA) Assay for Cytochrome P450 (CYP24A1) using HepaRG (AID 2283478)
In short: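 Differentiated HepaRG cells, pre-cultured 48 h, were exposed in duplicate for 48 h in serum-free induction medium to 8 half-log concentrations (top 100 uM, 0.5% DMSO). CYP24A1 mRNA was quantified by TaqMan qRT-PCR, normalized to ACTB/GAPDH/POLR2A, fitted bidirectionally versus DMSO.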

[13] = read-out: Cytochrome P450 (CYP1A2), CYP1A2 (gene 1544); assay: LTEA_HepaRG_CYP1A2: Life Technologies and Expression Analysis (LTEA) Assay for Cytochrome P450 (CYP1A2) using HepaRG (AID 2283479)
In short: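 Differentiated human HepaRG cells in serum-free induction medium were exposed in duplicate for 48 h to 8-point half-log concentrations up to 100 uM in 0.5% DMSO. CYP1A2 mRNA measured by qRT-PCR, normalized to ACTB, GAPDH, POLR2A; bidirectional fit vs DMSO.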

[14] = read-out: cysteine-aspartic acid protease (CASP8), CASP8 (gene 841); assay: LTEA_HepaRG_CASP8: Life Technologies and Expression Analysis (LTEA) Assay for cysteine-aspartic acid protease (CASP8) using HepaRG (AID 2283480)
In short: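 Differentiated human HepaRG cells, plated 48 h then switched to serum-free induction medium, were exposed in duplicate for 48 h to 8 half-log concentrations up to 100 uM in 0.5% DMSO. CASP8 mRNA was quantified by qRT-PCR, normalized to ACTB/GAPDH/POLR2A.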

[15] = read-out: Cytochrome P450 (CYP2B6), CYP2B6 (gene 1555); assay: LTEA_HepaRG_CYP2B6: Life Technologies and Expression Analysis (LTEA) Assay for Cytochrome P450 (CYP2B6) using HepaRG (AID 2283481)
In short: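 Differentiated HepaRG cells, serum-free induction medium, exposed 48 h in duplicate to 8-point half-log concentrations from 100 uM in 0.5% DMSO. CYP2B6 mRNA by qRT-PCR, normalized to ACTB, GAPDH, POLR2A; bidirectional fit versus DMSO.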

[16] = read-out: Cytochrome P450 2C19 (Homo sapiens) (UniProt P33261); assay: LTEA_HepaRG_CYP2C19: Life Technologies and Expression Analysis (LTEA) Assay for CYP2C19 using HepaRG (AID 2283482)
In short: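 Differentiated human HepaRG cells were exposed for 48 h in serum-free induction medium to 8 concentrations (top 100 uM, half-log steps, 0.5% DMSO). CYP2C19 mRNA was measured by qRT-PCR, normalized to ACTB/GAPDH/POLR2A, and fitted bidirectionally against DMSO.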

[17] = read-out: CYP2C8 (gene 1558); assay: LTEA_HepaRG_CYP2C8: Life Technologies and Expression Analysis (LTEA) Assay for CYP2C8 using HepaRG (AID 2283483)
In short: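 Differentiated human HepaRG cells were exposed for 48 h in serum-free induction medium to eight half-log concentrations up to 100 uM in 0.5% DMSO, in duplicate. CYP2C8 mRNA was measured by TaqMan qRT-PCR, normalized to ACTB, GAPDH and POLR2A, and fitted bidirectionally against DMSO.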

[18] = read-out: CYP2C9 (gene 1559); assay: LTEA_HepaRG_CYP2C9: Life Technologies and Expression Analysis (LTEA) Assay for CYP2C9 using HepaRG (AID 2283484)
In short: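 Differentiated human HepaRG cells were exposed 48 h in serum-free induction medium to eight half-log concentrations up to 100 uM in 0.5% DMSO. CYP2C9 mRNA was measured by qRT-PCR, normalized to ACTB, GAPDH and POLR2A, and fitted bidirectionally against DMSO.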

[19] = read-out: CYP2E1 (gene 1571); assay: LTEA_HepaRG_CYP2E1: Life Technologies and Expression Analysis (LTEA) Assay for CYP2E1 using HepaRG (AID 2283485)
In short: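 HepaRG cells in serum-free induction medium exposed 48 h to test chemicals, 8 half-log concentrations up to 100 uM in 0.5% DMSO, duplicate. CYP2E1 mRNA by qRT-PCR, normalized to ACTB, GAPDH, POLR2A; bidirectional fit versus DMSO.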

Measured: AC50

Sequence of Apoptosis regulator Bcl-2 (Homo sapiens) (P10415 whole entry, looked up): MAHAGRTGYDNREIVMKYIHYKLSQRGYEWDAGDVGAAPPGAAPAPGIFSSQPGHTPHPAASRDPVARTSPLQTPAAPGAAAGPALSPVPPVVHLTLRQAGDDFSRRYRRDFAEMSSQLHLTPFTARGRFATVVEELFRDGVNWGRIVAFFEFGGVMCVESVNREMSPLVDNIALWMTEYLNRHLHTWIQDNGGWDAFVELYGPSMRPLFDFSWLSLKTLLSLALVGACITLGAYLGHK
Sequence of Cytochrome P450 2C19 (Homo sapiens) (P33261 whole entry, looked up): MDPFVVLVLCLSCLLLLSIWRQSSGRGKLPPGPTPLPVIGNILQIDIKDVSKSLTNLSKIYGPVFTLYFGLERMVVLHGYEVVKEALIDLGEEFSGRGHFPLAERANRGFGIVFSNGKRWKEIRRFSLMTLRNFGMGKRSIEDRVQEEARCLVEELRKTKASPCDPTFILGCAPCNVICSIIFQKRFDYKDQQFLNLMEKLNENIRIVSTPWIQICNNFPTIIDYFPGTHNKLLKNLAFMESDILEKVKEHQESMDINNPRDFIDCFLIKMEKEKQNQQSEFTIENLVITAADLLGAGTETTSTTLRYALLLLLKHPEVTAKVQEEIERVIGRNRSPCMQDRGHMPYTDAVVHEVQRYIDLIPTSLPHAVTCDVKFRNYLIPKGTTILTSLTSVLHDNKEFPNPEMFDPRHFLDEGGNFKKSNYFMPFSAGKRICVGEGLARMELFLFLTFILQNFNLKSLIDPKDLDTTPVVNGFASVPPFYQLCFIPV
Sequence of Caspase-3 (Homo sapiens) (P42574 whole entry, looked up): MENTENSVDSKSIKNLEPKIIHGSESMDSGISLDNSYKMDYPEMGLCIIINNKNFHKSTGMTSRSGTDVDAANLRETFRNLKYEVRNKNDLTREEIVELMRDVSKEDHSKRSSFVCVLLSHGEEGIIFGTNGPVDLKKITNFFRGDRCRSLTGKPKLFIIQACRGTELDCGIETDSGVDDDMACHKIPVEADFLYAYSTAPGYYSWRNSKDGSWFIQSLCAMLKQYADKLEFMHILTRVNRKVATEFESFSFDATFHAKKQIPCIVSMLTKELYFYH

CC1=CC(=O)/C(=C(/C)O)C(=O)O1
inactive: all assays above

CCOC(=O)O[C@H](C)OC(=O)c1ccc2c(c1)cc(C(=O)NC1CCN(C(C)C)CC1)n2Cc1cc(-c2ccc(Cl)s2)on1
active: [13] 69.7 µM
not listed: [2]
inactive: all other assays above

CCCCCc1ccc(N)cc1
active: [13] 30.3 µM | [15] 18.8 µM | [17] 18.7 µM
not listed: [2]
inactive: all other assays above

Cc1oc2c(NC(=O)c3c(Cl)cccc3Cl)cccc2c1C(C)(C)O
inactive: [3] | [5] | [7] | [10] | [11] | [12] | [14]
active: [1] 30 µM | [4] 85.9 µM | [6] 15.8 µM | [8] 50.7 µM | [9] 55.3 µM | [13] 12.7 µM | [15] 32.8 µM | [16] 33.5 µM | [17] 35.8 µM | [18] 33.8 µM | [19] 39.7 µM

CC1(C)NC(=O)N(c2ccc([N+](=O)[O-])c(C(F)(F)F)c2)C1=O
inactive: [3] | [4] | [5] | [7] | [10] | [11] | [12] | [14]
active: [1] 63.7 µM | [2] 50 µM | [6] 80.5 µM | [8] 67.9 µM | [9] 78.9 µM | [13] 85.5 µM | [15] 81.4 µM | [16] 12.4 µM | [17] 85.5 µM | [18] 83.6 µM | [19] 63.2 µM

Cc1ccc2oc(CN(Cc3ccccc3)C(=O)Nc3c(F)cc(F)cc3F)c(-c3ccc(Cl)cc3)c2c1
active: [6] 32 µM | [8] 44.2 µM | [9] 44.2 µM | [15] 77 µM | [18] 12.4 µM | [19] 28.4 µM
not listed: [2] | [13]
inactive: all other assays above

O=CCCCC=O
not listed: [2]
inactive: all other assays above
